Screening data as filed in PubChem BioAssay.
aSyn 5UTR act: Activators via SNCA 5'UTR binding, MLPCN | alpha-synuclein 5'UTR reporter, activators screen | activity score, % (tested at 7.5 µM), hits read low | actives 7.1% (n = 300,000); in the data active = activity score below about -60%
Starred values were filed as active, the others as inactive. The list is a sample of the results.

SMILES	aSyn 5UTR act
Cc1csc(=O)n1CC(=O)OCc1cccc2ccccc12	-90*
CCOc1ccc2c(c1)c(N=O)c(O)n2C	-65*
NC(=O)c1sc2nc(-c3ccccc3)ccc2c1N	-73*
Cn1cccc1/C=N/NC(=O)c1sc2ccccc2c1Cl	-80*
COc1ccc(C(=O)/C(=C\c2sccc2C)c2nc3ccccc3o2)cc1	-68*
Nc1cc(-c2ccc(Cl)cc2)nn1-c1ccccc1	-138*
CCN(CC)S(=O)(=O)c1cc(C(=O)Nc2ccc(Cl)cn2)ccc1C	-118*
Cc1sc(=NC(=O)c2ccco2)n(C)c1-c1ccc(Cl)cc1	-101*
O=C(c1ccc(Cl)cc1)N1CCCCC(Sc2nnc(-c3ccc4c(c3)OCO4)o2)C1=O (stereo not given)	92
CC1Oc2ccccc2N(CC(=O)Nc2ccc3c(c2)OCCO3)C1=O (stereo not given)	-77*
Cc1nn(-c2cccc(C(F)(F)F)c2)c(Cl)c1/C=N/Nc1cccc(C(=O)O)c1	-108*
S=c1[nH]nc(COc2ccccc2)n1/N=C/C(Cl)=C/c1ccccc1	-129*
O=C(Nc1ccc(Br)cc1F)c1ccc2nsnc2c1	-106*
O=C(O)COn1c(-c2ccc(Cl)cc2)nc2ccc(Cl)cc21	-123*
CN1CCN(c2ccc(NC(=O)c3ccc(-c4cccc([N+](=O)[O-])c4)o3)cc2)CC1	-208*
COC(=O)C(C(=O)OC)c1ccc(NC(=O)c2cccc(Cl)c2)cc1	-90*
c1ccc2c(NCCc3c[nH]c4ccccc34)c3ccccc3nc2c1	-549*
CNc1nc(-c2ccc3c(c2)CCN3C(=O)c2ccccc2F)cs1	-90*
CC(C)(C)CC(=O)Nc1nnc(CCc2ccccc2)s1	-113*
O=C(Oc1ccc(/C=N/NC(=O)c2ccccn2)cc1)c1ccc(Br)cc1	-124*
O=C(NCc1ccccn1)Nc1ccc2c(c1)OCO2	-92*
COc1ccccc1N1CCN(/N=C/c2ccc([N+](=O)[O-])cc2)CC1	-159*
COc1ccc(C(=O)c2c[nH]c3ccccc23)cc1	-196*
CC(C)(C)c1csc(CS(=O)(=O)c2ccccn2)n1	-63*
COc1ccc(-c2c(C)c3ccc(OCC(C)=O)cc3oc2=O)cc1	-142*
SMILES	aSyn 5UTR act
O=C(Nc1n[nH]c(=S)s1)c1ccc2ccccc2c1	-115*
C=CCn1c(O)c(N=NC(=S)Nc2ccccc2F)c2ccccc21	67
COc1cc2ccccc2cc1C(=O)Nc1ccc(C)cc1	-186*
Cc1cccc(OCC(=O)O/N=C(\N)c2ccccn2)c1	-116*
O=C1/C(=C/Nc2ccc3c(c2)OCO3)CCc2ccccc21	96
COc1ccc(/C=C/c2ccc3cccc(O)c3n2)c(OC)c1OC	-92*
Cc1ccc(-n2c([S-])c(C(=O)Nc3ccc(OC(F)F)cc3)[n+]3ccc(C(=O)NCCO)cc23)cc1C	-72*
CCSc1nnc(NC(=O)C2Cc3ccccc3CN2S(=O)(=O)CC)s1 (stereo not given)	-88*
N=c1oc2ccccc2cc1C(=O)Nc1ccc(F)cc1	-154*
Cc1ccn2cc(-c3ccc(NC(=O)c4ccco4)cc3)nc2c1	-95*
Cc1ccc(-c2csc(NC(=O)c3ccco3)n2)cc1C	-209*
Cn1ccsc1=NC(=O)c1ccc(Cl)c([N+](=O)[O-])c1	-117*
O=C(NC(=S)Nc1ccccc1)c1ccc(-c2ccccc2)cc1	-102*
O=C(NNC(=O)c1ccccc1O)c1ccc(Cl)cc1	-81*
O=C(CCSCc1ccccc1F)N1CCN(c2ccccn2)CC1	-78*
O=c1oc(-c2ccccc2)nc2sc3c(c12)CCCC3	-103*
O=C(Nc1ccc(N2CCOCC2)cc1)c1cc2c(s1)CCCC2	-69*
O=C(O)C(=O)/C(=C\c1ccc(Cl)cc1)c1ccc2ccccc2n1	-226*
Cc1[nH][nH]c(=O)c1C(c1c(C)[nH][nH]c1=O)c1cn(Cc2ccc(Cl)c(Cl)c2)c2ccccc12	90
Cc1ccc(OCC(=O)N2CCc3ccccc32)cc1	-121*
Nc1c(C(=O)Nc2ccccc2F)sc2nc(-c3ccco3)ccc12	-118*
CCN1/C(=C/c2ccc3cc(C)ccc3[n+]2CC)Sc2ccc3sccc3c21	131
Cc1cc2c(NCCc3ccccc3)ncnc2s1	-64*
COc1ccc(Nc2oc(-c3cccs3)nc2C#N)cc1	-171*
OCc1cc(Br)ccc1OCc1nc2ccccc2s1	-70*
SMILES	aSyn 5UTR act
COc1ccc(N2C(=O)c3ccccc3NC23CCC(C)CC3)cc1 (stereo not given)	-106*
CC(C)c1ccc(/C=C(\c2nc3ccccc3[nH]2)S(=O)(=O)c2ccccc2)cc1	-81*
O=C(Nc1nc(-c2cc(F)ccc2F)cs1)C1=COCCO1	-63*
COc1ccc(C(=O)Nc2nc3ccc(OC)cc3s2)cc1	-277*
O=C(Nc1nc(-c2ccccc2)cs1)c1ccccc1F	-135*
Cc1ccc(SCCSc2nc(C)cc(=O)[nH]2)cc1	-133*
CC1CCC(NC(=O)C2CCN(c3c4c(nc5ncnn35)CCC4)CC2)CC1 (stereo not given)	-65*
O=C(NCCOc1ccccc1)c1ccccc1Cl	-75*
O=c1c(C=NCCN2CCNCC2)c(-c2ccccc2)[nH]n1-c1ccc([N+](=O)[O-])cc1	-94*
Oc1ccc(Br)cc1/C=N/N1CCCCC1	-221*
Oc1ccc(/C=C/c2ccnc3ccccc23)cc1	-112*
CCOC(=O)c1sc(-c2cccs2)nc1C	-65*
COc1ccccc1-c1cc(C(F)(F)F)nc(S(=O)(=O)CCCC(=O)Nc2cc(C)on2)n1	-65*
O=C(Nc1ccc2c(c1)OCCO2)c1ccc(Cl)c(S(=O)(=O)N2CCOCC2)c1	-67*
CCOC(=O)Cn1cnc2c(cnn2-c2ccc(Cl)cc2)c1=O	-65*
O=C(CSC1=NCCS1)Nc1nc2c(s1)CCCC2	-104*
Cc1ccc(Cl)c(OCC(=O)Nc2sc(C)c(C)c2C#N)c1	-68*
CCOC(=O)c1cccc(N/C=C/C(=O)c2ccc(OC)c(OC)c2)c1	-130*
O=c1c(N2CCCCC2)coc2ccccc12	-86*
Cc1ccccc1Cn1nnc(C(=O)Nc2ccc3c(c2)OCCO3)c1N	-109*
O=C(NCCc1ccccc1)C1=COCCO1	-129*
CC1(C)Cc2nc3sc4c(=O)n(CC(=O)NCc5ccco5)cnc4c3cc2CO1	-100*
c1ccc(-c2csc(NNC3=NCCCCC3)n2)cc1	-72*
c1ccc(Oc2cc(-n3cccn3)ncn2)cc1	-140*
O=[N+]([O-])c1ccc(Cl)c(/C=N/n2c(-c3ccncc3)n[nH]c2=S)c1	-78*
SMILES	aSyn 5UTR act
Cc1ccc(N=Nc2[nH]c3ccccc3c2O)cc1	-80*
COc1ccc(C(=O)O/N=C(\N)c2ccc(OC)c(OC)c2)cc1	-139*
O=C(NCc1cccnc1)/C(=C\c1ccc(-c2ccc(Br)cc2)o1)S(=O)(=O)c1ccccc1	-138*
Cc1cc(-c2nnco2)c(C)n1-c1ccccc1	-101*
Cc1cc(NCC2CCCCC2)nc2ccccc12	-69*
O=C(Nc1ccccc1)c1ccc(CSc2ccccn2)cc1	-102*
CC(/C=N/N1CCN(c2ccccn2)CC1)=C\c1ccccc1	-134*
CCc1ccc(C(=O)NNc2ccccc2F)cc1	-83*
COC(=O)c1cccc(N/C=C(\[N+](=O)[O-])S(=O)(=O)c2ccccc2)c1	-62*
O=C(Nc1nc(-c2nc3ccccc3s2)cs1)c1ccco1	-161*
CCc1ccc(C(=O)Cc2cc3cccc(OC)c3oc2=O)cc1	-105*
Cc1ccc(N=C2NC(=O)/C(=C\c3cccs3)S2)cc1C	-85*
CC(NC(=O)Cn1ncc(Cl)c(Cl)c1=O)C12CC3CC(CC(C3)C1)C2 (stereo not given)	88
COc1ccc(-c2ccc(-c3nnc(-c4ccncc4)o3)cc2)cc1	-115*
CCOc1ccc(N/C(C)=C/C(=O)c2ccc(C)o2)cc1	-79*
COc1ccc(OC)c(-c2csc(NC(=O)c3ccc(F)cc3)n2)c1	-202*
CC(C)(C)C(=O)Nc1ccc(-c2csnn2)cc1	-74*
